Source: PubChem
Compounds with a hit are over-represented: about 4.2% of the library has one in this group of screens.
NALP1 inh: NALP1 inhibition | S. cerevisiae NALP1/ASC/caspase-1 growth, X-gal OD620, 72 h | inhibition, % at 10 µM | actives 0.61% (n = 280,000); in the data active = inhibition mostly above about 24%, no sharp cut-off; inactive = mostly below about 32%
TIM10 inh: inhibits growth of TIM10 yeast strain; S. cerevisiae TIM10 strain growth, BacTiter-Glo luminescence, 24 h; actives 1.4% (n = 330,000); inhibition, % at 10 µM;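 active = inhibition of 40% or more at the single tested concentration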;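 also: wild-type TIM10 isogenic control strain grown at permissive 25 °C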
NALP3 yeast inh: inhibitors of NALP3 inflammasome in yeast | inhibition, % at 10 µM | AID 2825 | actives 0.39% (n = 330,000) | Yeast reconstituted NLRP3/ASC/caspase-1, beta-gal luminescence, 24 h;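 active = inhibition of 50% or more; inactive = inhibition below 50%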
tim23-1 inh: inhibits growth of tim23-1 mutant yeast; S. cerevisiae tim23-1 growth, BacTiter-Glo luminescence, 24 h; inhibition, % at 20 µM; actives 1.3% (n = 330,000); AID 463212;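 active = growth inhibition of the mutant yeast at or above 50%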;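 also: temperature-sensitive mutant grown at 25 °C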
tim10-1 inh: growth inhibitors of tim10-1 mutant yeast; inhibition, % at 20 µM; actives 2.2% (n = 330,000); S. cerevisiae tim10-1 ts strain growth, BacTiter-Glo, 24 h; AID 463190;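 active = inhibition of at least 40%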;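 also: mutant grown at 25 °C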
V-ATPase pH: regulators of yeast V-ATPase proton transport | S. cerevisiae, pHLuorin cytosolic pH fluorescence | actives 0.37% (n = 350,000) | response, % at 10 µM; in the data active = response mostly above about 7.3%, no sharp cut-off; inactive = mostly below about 5.4%; also: actives read high
tim10-1 conf: tim10-1 yeast growth inhibition, confirmed; actives 56% (n = 7,400); AID 463213; inhibition, % at 20 µM; S. cerevisiae tim10-1 ts strain growth, BacTiter-Glo, 24 h; shares compounds with tim10-1 inh;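 active = inhibition of yeast growth at or above a set limit in either of two repeat tests at 20 µM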;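 also: tim10-1 mutant grown at permissive 25 °C to find synthetic lethal compounds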
TIM10 conf: TIM10 yeast growth inhibition, confirmed; AID 463215; shares compounds with TIM10 inh; actives 63% (n = 4,600); S. cerevisiae tim10 strain growth, BacTiter-Glo luminescence, 24 h; inhibition, % at 10 µM;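 active = inhibition of yeast growth at or above a set limit in either of two replicates at 10 µM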; also: this counterscreen used the strain with wild-type TIM10
tim23-1 conf: confirmation of tim23-1 mutant yeast growth inhibitors; shares compounds with tim23-1 inh; S. cerevisiae tim23-1 growth, BacTiter-Glo luminescence, 24 h; inhibition, % at 20 µM; actives 83% (n = 4,400); AID 463218;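 active = inhibition above about 39% in either of two replicate wells at 20 µM, limit read from the data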;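 also: temperature-sensitive tim23-1 mutant grown at 25 °C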
A number is an active result; . = inactive; / = not tested or not shown.

SMILES	NALP1 inh	TIM10 inh	NALP3 yeast inh	tim23-1 inh	tim10-1 inh	V-ATPase pH	tim10-1 conf	TIM10 conf	tim23-1 conf
O=C(N/N=C\c1ccc([N+](=O)[O-])s1)c1cncc(Br)c1	.	55	.	69	45	.	35	51	69
Cc1ccc(OCCC(=O)OC(C)C(=O)Nc2c(C)n(C)n(-c3ccccc3)c2=O)cc1 (centres undefined)	/	.	.	.	.	.	/	/	/
Cc1ccc(OCCOc2ccc(Cl)cc2Cl)c([N+](=O)[O-])n1	.	.	.	.	.	.	/	/	/
c1ccc(-n2cnc3cc(NCc4cccs4)ccc32)cc1	.	51.8	.	51.2	45.6	.	33.0	46.1	70.2
Fc1ccccc1/C=N/n1c(C2CCCCC2)n[nH]c1=S	.	48	.	65	43	.	35	51	61
Oc1c(Br)cc(Br)cc1C=NCc1ccccc1	.	59	.	85	55	.	39	33	90
CCC(=O)N1c2ccccc2NC2=C(C(=O)CC(C)(C)C2)C1c1ccc(O)c(OC)c1 (centres undefined)	.	.	.	.	.	.	/	/	/
CCC1CCCCN1S(=O)(=O)c1ccc(NC(=O)c2cccs2)cc1 (centres undefined)	.	64	.	72	72	.	65	68	78
CC1CCCCN1C(=O)CN1CCN(S(=O)(=O)c2ccc(Br)cc2Cl)CC1 (centres undefined)	/	.	.	52	43	.	.	/	43
O=C(O)c1ccccc1N=Nc1ccc(O)cc1	/	.	.	.	.	.	/	/	/
CCNC(=S)NNC(=O)c1cc(-c2ccc(OCC)cc2)nc2ccccc12	.	.	.	78	86	.	66	/	86
COC(=O)c1cn(NC(=O)Cc2ccccc2OC)c(=O)c2ccccc12	.	.	.	.	.	.	/	/	/
CC(C)CNC(=S)NC(=O)c1ccc([N+](=O)[O-])cc1	.	.	.	53	.	.	32	/	42
CC1Cc2ccccc2N1C(=O)CN1CCC(n2nnc3cc(C(F)(F)F)ccc32)CC1 (centres undefined)	.	.	.	50	41	.	38	/	42
Oc1ccc(-c2nccc(-c3ccc(F)cc3)n2)cc1	.	.	.	62	52	.	54	/	.
CCN1/C(=C/C=C/c2sc3ccccc3[n+]2CC)Sc2ccccc21	/	83.5	.	85.1	77.4	.	76.7	76.2	84.8
Cc1ccc2c(c1)C(=O)C(=O)N2CCCOc1ccccc1C	.	.	.	.	.	.	/	/	/
C=C(C(=O)c1ccccc1)C(CC(=O)c1ccccc1)c1ccccc1 (centres undefined)	.	58	.	56	59	.	51	.	56
Cc1cc(=O)c2cc(Br)ccc2[nH]1	.	.	.	.	.	.	/	/	/
CC(C)CNC(=S)NC(=O)c1csc([N+](=O)[O-])c1	.	.	.	63	42	.	32	/	64
NS(=O)(=O)c1ccc(CNC(=O)c2cc(S(=O)(=O)N3CCOCC3)c(Cl)cc2Cl)cc1	/	.	.	.	.	.	/	/	/
Oc1ccc(Nc2nc(-c3ccccc3F)nc3ccccc23)cc1	.	.	.	.	.	.	/	/	/
CC(=O)c1cccc(NC(=O)COC(=O)CC2CC3CCC2C3)c1 (centres undefined)	/	.	.	.	.	.	/	/	/
CN(C(=O)c1cccc(NC(=O)Cc2ccc(NC(=O)C3CCCN(C(=O)C4CCC4)C3)cc2)c1)C1CCCCC1 (centres undefined)	/	/	/	/	/	.	/	/	/
O=C(COC(=O)c1ccc(O)cc1O)Nc1ccc(Cl)cn1	.	.	.	.	.	.	/	/	/
SMILES	NALP1 inh	TIM10 inh	NALP3 yeast inh	tim23-1 inh	tim10-1 inh	V-ATPase pH	tim10-1 conf	TIM10 conf	tim23-1 conf
CCCCCC/C(=N/O)c1ccccn1	.	57	.	60	42	.	.	.	52
CCOC(=O)N1CCN(C(=O)c2ccc(SC)cc2OC)CC1	.	.	.	.	.	.	/	/	/
O=C(CCN1CCOCC1)NC1CCCN(Cc2ccccc2F)C1 (centres undefined)	.	.	.	.	.	.	/	/	/
COc1ccc(Cl)cc1C(=O)Nc1ccc(NC(=O)C(C)C)cc1	.	40.7	.	53.0	52.7	.	45.5	36.5	42.1
O=C(Cn1cc(COc2c(F)c(F)cc(F)c2F)nn1)c1ccc(O)cc1	/	/	/	/	/	.	/	/	/
CC(=O)Nc1ccc(S(=O)(=O)N2CCN(CC3CC4C=CC3C4)CC2)cc1 (centres undefined)	.	.	.	.	.	.	/	/	/
N#Cc1cc(N)ccc1Sc1ccc(Cl)cc1	.	.	.	69	55	.	31	/	48
O=C(N/N=C/c1cccc(OC(=O)c2cccc(Br)c2)c1)c1ccncc1	.	.	.	.	.	.	/	/	/
Clc1ccc(N=c2ssnc2Cl)cc1	.	.	.	63	54	.	66	/	88
O=C(O)CSc1ncnc2scc(-c3ccccc3)c12	.	.	.	.	.	.	/	/	/
CC1CCCCC1NC(=O)/C(C#N)=C/c1ccc(OCC(N)=O)cc1 (centres undefined)	.	45	.	55	48	.	33	.	50
Cc1cccc(C(=O)N/N=C/c2cc(Br)c(Br)o2)c1	.	45	.	60	41	.	.	.	76
N#C/C(=C/c1ccncc1)c1nc2ccccc2s1	.	70	.	80	60	.	40	67	79
O=C(CCc1ccc(Oc2cc([N+](=O)[O-])cc([N+](=O)[O-])c2)cc1)N1CCCCCC1	.	45	.	51	43	.	39	42	50
[O-]c1c[n+](-c2ccc(-[n+]3cc([O-])on3)cc2)no1	.	.	.	.	.	.	/	/	/
COc1cccc2cc(C(=O)CS(=O)(=O)c3ccc(C(C)(C)C)cc3)c(=O)oc12	.	.	.	52.3	47.9	.	.	/	54.4
O=C(OCC(=O)N1CCN(c2ccccc2)CC1)c1ccccn1	.	/	/	/	/	.	/	/	/
CCC(/C=C1\Sc2ccc(OC)cc2N1CCO)=C\c1sc2ccc(OC)cc2[n+]1CCO	.	49	.	64	62	.	49	.	53
Cc1c(NC(=O)c2cc(-c3ccc(Cl)cc3)on2)c(=O)n(-c2ccccc2)n1C	.	.	.	.	.	.	/	/	/
O=C(NCc1ccccc1)C(c1ccc(Cl)cc1)N(C(=O)c1csnn1)C1CC1 (centres undefined)	.	.	.	.	.	.	/	/	/
Cc1ccccc1/C(N)=N/OC(=O)/C=C/c1ccccc1	.	76	.	73	76	.	52	68	56
Cc1oc2c(c1C(=O)N1CCC(C)CC1)C(=O)c1ccccc1C2=O	.	44.8	.	73.7	52.2	/	42.8	39.5	66.8
CCOC(=O)c1cccc(NC(=O)Cn2nc(C)n3cccc3c2=O)c1	.	.	.	.	.	.	/	/	/
Cn1c(C(=O)NC2CCCCC2)cc2c(=O)n(C)c3ccccc3c21	.	.	.	.	.	.	/	/	/
